Shown is part of a subset that was picked to be rich in hits.
DUSP3 inh – VHR1 phosphatase inhibitors, primary screen, biochemical, colorimetric, HTS; Dual specificity protein phosphatase 3 (Homo sapiens), P51452; recombinant VHR phosphatase, colorimetric substrate read-out; inhibition, % at 20 µM; 50,000 compounds, 0.7% hits; in the data active = inhibition above about 60%
Target sequence (P51452 whole entry, looked up): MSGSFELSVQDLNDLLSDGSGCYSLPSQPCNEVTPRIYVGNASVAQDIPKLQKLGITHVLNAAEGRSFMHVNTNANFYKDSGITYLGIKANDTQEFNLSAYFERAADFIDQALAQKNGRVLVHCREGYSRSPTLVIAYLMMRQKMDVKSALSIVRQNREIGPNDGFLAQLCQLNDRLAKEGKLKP
* = called active by the depositor.

SMILES	DUSP3 inh
COc1ccc(NC(=O)CN(c2cccc(C(F)(F)F)c2)S(C)(=O)=O)cc1	-18
Cc1c(C(=O)Nc2ccc(I)cc2Cl)oc2ccccc12	-4
COc1ccc(C2CC(=O)C3=C(C2)Nc2ccccc2NC3c2ccccc2OCc2ccccc2)cc1OC (stereo not given)	98*
CN1C(=O)C(=Cc2ccc(N3CCCC3)c([N+](=O)[O-])c2)C(=O)N(C)C1=O	90*
O=S(=O)(NCCCNS(=O)(=O)c1ccc(Cl)cc1)c1ccc(Cl)cc1	-13
COc1ccc(-c2nc3cc(N)ccc3o2)cc1OC	-1
COc1cccc(/C=C2/C(=O)NC(=O)N(c3cc(C)cc(C)c3)C2=O)c1O	-8
COc1ccc(C2CC(=O)C3=C(C2)Nc2ccccc2NC3c2ccncc2)cc1OC (stereo not given)	7
CC(=O)N1CCCC1C(=O)Nc1ccc(C)cc1 (stereo not given)	-3
O=c1c2ccccc2nc(/C=C/c2c[nH]c3ccccc23)n1-c1cccc([N+](=O)[O-])c1	4
O=C(COc1ccccc1)Nc1ccc(Br)c(Cl)c1	4
COc1cc(NC(=O)c2c(Cl)cccc2Cl)c(OC)cc1Cl	18
OC(CCOc1cccc2ccccc12)CN1CCN(CC(O)COc2cccc3ccccc23)CC1 (stereo not given)	-2
CC1CCc2c(sc(NC(=O)c3cccc(C(=O)O)c3)c2C(N)=O)C1 (stereo not given)	78*
CCN(CC)CCCCCOc1cc(C)cc(C)c1C	-16
Cc1c(Cl)ccc2c1NC(C(=O)O)C1CC=CC21 (stereo not given)	84*
O=C1Nc2ccccc2NC1C1OC(c2ccccc2)=CC1=O (stereo not given)	-2
CSc1ccccc1C(=O)O/N=C1/C(=O)N(C)c2ccccc21	-9
O=C1NC(=S)N(c2ccc(Cl)cc2)C(=O)/C1=C/c1ccc(-c2ccc(C(=O)O)cc2)o1	19
Cc1cc(/C=N/n2cnnc2)c(C)n1-c1ccc(F)cc1	-5
COc1ccccc1-n1cnc2cc(NC(=O)c3ccc(C)cc3)ccc21	-15
COCCOC(=O)C1=C(C)NC(=O)CC1c1c(F)cccc1Cl (stereo not given)	-11
CCOC(=O)/C=C(\C)Nc1cc(C)nn1-c1ccccc1	110*
CC(=O)c1cccc(NC(=O)c2cccc(OCc3ccccc3)c2)c1	112*
O=C1NC(=S)NC(=O)C1=Cc1ccc(-c2ccc([N+](=O)[O-])cc2Br)o1	64*
SMILES	DUSP3 inh
Clc1ccc2nc(N/N=C/c3ccc4c(c3)OCO4)nc(-c3ccccc3)c2c1	-13
Cc1cccc(C(=O)N2CCN(c3ccccn3)CC2)c1	3
Cc1cccc(NC(=O)C2C3C=CC(C4CC34)C2C(=O)O)c1C (stereo not given)	100*
COc1nccnc1NS(=O)(=O)c1ccc(N=Cc2c(C)[nH]n(-c3ccc(C)c(C)c3)c2=O)cc1	-20
O=C1NC(=S)N(c2cccc(Cl)c2)C(=O)/C1=C/c1ccc(Cl)cc1	17
NC1=NC(=O)/C(=C/c2ccc(-c3ccc([N+](=O)[O-])cc3Br)o2)S1	-1
CCc1ccc(N2C(=O)NC(=O)/C(=C\c3cc(I)c(O)c(OC)c3)C2=O)cc1	14
Cc1nc(N)sc1-c1csc(Nc2ccccn2)n1	51
Cc1ccc(/C=C(\C#N)c2nc(-c3cccc([N+](=O)[O-])c3)cs2)o1	21
CCC(=O)N1c2ccccc2NC2=C(C(=O)CC(c3ccc(OC)cc3)C2)C1c1ccccc1 (stereo not given)	-6
Cc1ccc(-c2cc(C(=O)Nc3cccc(F)c3)c3ccccc3n2)o1	62
CC(Cc1ccccc1)NC(=O)Cc1ccc(N)cc1 (stereo not given)	-6
Cc1ccc(C(=O)Nc2ccccc2C(=O)NC(Cc2ccccc2)C(=O)O)cc1 (stereo not given)	-21
CN(C)c1ccc(/C=C/C=N/N=c2\sc3ccccc3n2C)cc1	13
O=C(COc1ccc2ccccc2c1)Nc1ccc(Br)c(Cl)c1	114*
O=C(O)COc1ccc(N2C(=O)c3ccc([N+](=O)[O-])cc3C2=O)cc1	4
N#CC1=C(S)NC(=O)C(C#N)C12CCCCC2 (stereo not given)	81*
CCC(C)OC(=O)C1=C(C)NC2=C(C(=O)CCC2)C1c1cccs1 (stereo not given)	-17
COc1cc(NC(=O)c2ccccc2[N+](=O)[O-])ccc1NC(=O)c1cc2ccccc2o1	-9
COc1ccc(S(=O)(=O)/N=C2C=C/C(=N\S(=O)(=O)c3ccc(OC)cc3)C=C/2Cl)cc1	-16
CCc1ccc(C2Nc3ccccc3NC3=C2C(=O)CC(c2ccc(OC)c(OC)c2)C3)cc1 (stereo not given)	115*
COc1ccc(N2C(=O)/C(=C/c3cc4c(cc3Br)OCO4)SC2=S)cc1	-30
O=C1c2ccccc2CCC1C1(O)C(=O)Nc2ccc(Br)cc21 (stereo not given)	117*
Cc1ccc(N[C@@H]2O[C@H](CO)[C@@H](O)[C@H](O)[C@@H]2O)cc1	-17
O=C(O)C(Cc1ccccc1)N1C(=O)/C(=C/c2ccc(F)cc2)SC1=S (stereo not given)	-39
SMILES	DUSP3 inh
O=C(Nc1ccc(Cl)c(Cl)c1)C1C2/C=C\CCCCC21 (stereo not given)	-14
Cc1ccc(C(C)C)c(OCCOc2cccc(/C=C3/SC(=S)N(C)C3=O)c2)c1	3
COc1cc(N)ccc1-n1c(C)ccc1C	70*
Cc1ccc(NC(=O)C2C3C4CCC(C4)C23)cc1 (stereo not given)	-22
COc1ccccc1NC(=O)c1cc(Nc2ccc(F)c(F)c2)nc2ccccc12	-10
C#CCOc1cc(Br)c(/C=C2\C(=O)NC(=O)N(c3ccc(Cl)cc3)C2=O)cc1OC	5
CCn1cc(/C=C2\C(=O)NC(=O)N(c3ccccc3)C2=O)c2ccccc21	-1
CCc1cc(C)nc2cc(-c3ccccc3)nn12	-14
Cc1cc(C)nc(SC(C)C(=O)N/N=C/c2ccc(Br)cc2)n1 (stereo not given)	-27
COc1cc(/C=C2\SC(=Nc3ccc(C)c(Cl)c3)NC2=O)ccc1O	68*
CC(C)(C)NC(=O)/C(=C\c1cccs1)NC(=O)c1cccs1	3
COc1ccc(NC(=O)NCCc2ccc(Cl)cc2Cl)cc1OC	-22
Cc1ccc(C23CC4CC(C2)CC(c2csc(N)n2)(C4)C3)cc1	6
Cc1ccc(N2C(=O)CC(NC(C)C34CC5CC(CC(C5)C3)C4)C2=O)cc1 (stereo not given)	-9
O=C1CC(c2ccccc2F)c2cc(Br)c3ccccc3c2N1 (stereo not given)	-4
CC(=O)Nc1cccc(NC(=O)c2ccccc2[N+](=O)[O-])c1	2
CCOc1cc(/C=C2\SC(N3CCN(C4=NC(=O)/C(=C\c5ccc(O)c(OCC)c5)S4)CC3)=NC2=O)ccc1O	88*
Cc1ccc(C2Nc3ccc(C(=O)c4ccccc4)cc3NC3=C2C(=O)CCC3)o1 (stereo not given)	101*
COc1ccc2noc3c2c1C(=O)c1ccccc1-3	-9
COc1cccc(-c2cc(C(=O)Nc3sc(C)c(C)c3C(N)=O)c3ccccc3n2)c1	7
O=C(O)c1ccc(/C=C2\SC(=S)N(C(Cc3ccccc3)C(=O)O)C2=O)cc1 (stereo not given)	-13
COc1ccc(/C=C2/C=C(c3ccccc3)OC2=O)c(OC)c1	18
CCC(CC)N1CCN(Cc2cc(Br)ccc2OC)CC1	-6
C/C(=N\Nc1nc(-c2ccc(C)cc2)nc2ccccc12)c1ccccc1	-20
O=C(N/N=C/c1ccc(-c2cccc(C(F)(F)F)c2)o1)c1ccco1	-14
SMILES	DUSP3 inh
CCNC(=O)c1ccc(Cl)cc1Cl	0
N#CSC(C#N)Cc1cccc([N+](=O)[O-])c1 (stereo not given)	28
O=[N+]([O-])c1ccc2c(c1)C1C=CCC1C(c1ccc(Cl)cc1)N2 (stereo not given)	-8
O=C(O)c1cc(-c2cccc([N+](=O)[O-])c2)nc2ccccc12	-13
CCCCc1ccc(-c2csc(/C(C#N)=C/c3ccc(O)c(OCC)c3)n2)cc1	-36
COc1cc(NC(=O)c2cnn3c2NC(c2ccc(Br)cc2)CC3C(F)(F)F)cc(OC)c1OC (stereo not given)	-9
